dFosB activator: mouse delta FosB homodimer activation; P13346; purified delta FosB, TAMRA-CDK5 oligo fluorescence polarization; percent of positive-control signal above neutral wells; activation, % at 25 µM; 0.99% of 340,000 active;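 active = mean activation above about 17%, with every replicate also reaching it, limit read from the data, passing the limit was not always enough; inconclusive = only one of the two conditions met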
CR mimetic SO: caloric restriction mimetics inhibiting age-related superoxide in yeast | S. cerevisiae aged cells, superoxide DHE fluorescence; active compounds read low | AID 2690 | superoxide response (% of plate mean), % at 10 µM | 0.18% of 330,000 active;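 active = superoxide response under a set limit, about three screen SD below normal, cut at about 65% in these data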;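 note: yeast aged for seven days with compound at 30 °C before DHE staining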
GRIN3A LBD mod: modulators (binders) of human NR3A ligand-binding domain | NR3A LBD differential scanning fluorimetry, Tm shift; 0% = protein alone, 100% = glycine-bound protein | Tm shift relative to glycine control, % at 25 µM | 2.5% of 340,000 active | AID 1259313;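 active = melting temperature shift of at least 10% of the positive control shift, at one fixed dose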
UBC13 polyUb: blocks human UBC13 polyubiquitin chain formation. P61088. inhibition, % at 20 µM. AID 485273. 0.47% of 330,000 active. TR-FRET; in the data active = inhibition above about 45%, passing the limit was not always enough; inconclusive = no clear call, values can overlap the other calls
Target sequence (P61088 whole entry, looked up): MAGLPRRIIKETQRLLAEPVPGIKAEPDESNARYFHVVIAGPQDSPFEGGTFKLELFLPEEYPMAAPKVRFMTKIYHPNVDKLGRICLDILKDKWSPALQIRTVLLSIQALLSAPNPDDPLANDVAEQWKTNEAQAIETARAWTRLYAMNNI
NALP1 inh: NALP1 inhibition; AID 2071; 0.61% of 280,000 active; S. cerevisiae NALP1/ASC/caspase-1 growth, X-gal OD620, 72 h; inhibition, % at 10 µM; in the data active = inhibition mostly above about 24%, no sharp cut-off; inactive = mostly below about 32%
Of the large screens only hits and unclear results are named; the others gave an inactive call. Rows were chosen to be rich in hits. Some 4.3% of all compounds tested hit in one or more screens of this group.

Cc1cc(-n2c(SCC(=O)Nc3ccc(Br)cc3)nc3n[nH]c(C)c3c2=N)ccc1Cl	GRIN3A LBD mod 19.8
CC(=O)N1CCc2cc(Br)cc(S(=O)(=O)CCC(=O)N3CCN(c4ccccn4)CC3)c21	none
CCCCCCNC(=O)N[C@H](C(=O)NCCC[C@H]1CN2C(=NC[C@H]2C)N1CCC(c1ccccc1)c1ccccc1)C(C)O (stereo not given in full)	UBC13 polyUb 49 (no result: CR mimetic SO, GRIN3A LBD mod, NALP1 inh)
O=C(CSc1ccc(Cl)cc1)Nc1ccc(N2CCN(c3ccccc3)CC2)c(F)c1	GRIN3A LBD mod 19.4
COc1ccc(OC)c(S(=O)(=O)N/N=C\c2c[nH]c3ccccc23)c1	GRIN3A LBD mod 32
CCOC(=O)c1sc(/S(C)=N\S(=O)(=O)c2cccc(Cl)c2)c2c1CCC=C2 (stereo not given)	none (no result: NALP1 inh)
CC(C)c1ccc(-c2cc(C(=O)N3CCOCC3)c3cc(Br)ccc3n2)cc1	GRIN3A LBD mod 18.6
O=C(CNc1cccc2ccccc12)N/N=C/c1cccc(Oc2ccccc2)c1	GRIN3A LBD mod 17
COc1ccccc1NS(=O)(=O)c1ccc(NC(=O)N2CCCCC2)cc1	GRIN3A LBD mod 13
O=C(CN1CCN(S(=O)(=O)c2ccc(Br)cc2)CC1)N/N=C/c1ccc(Cl)c([N+](=O)[O-])c1	GRIN3A LBD mod 10.0
Nc1ccc(C(=O)OCc2csc(-c3ccccc3)n2)cc1[N+](=O)[O-]	GRIN3A LBD mod 29.4
O=C(c1ccc(Br)cc1)C(CN1CCOCC1)c1ccccc1 (stereo not given)	NALP1 inh 39.3
CCN(CC)CCNC(=O)c1cc2c(=O)n(C)c3ccccc3c2n1C	UBC13 polyUb 48
CCc1nc2ccccc2n1CC(=O)OCC(=O)N(CC(C)C)c1c(N)n(Cc2ccccc2)c(=O)[nH]c1=O	none (no result: NALP1 inh)
CS(=O)(=O)c1ccc(Cl)c(NC(=O)COc2ccc3c(c2)CCC3)c1	none (no result: NALP1 inh)
Nc1c(Cl)cc(C2=NCCn3c2c2ccc(C(F)(F)F)cc2[n+]3[O-])cc1Cl	none (no result: NALP1 inh)
O=C(N/N=C/c1ccc(OC(=O)c2cccc(Br)c2)cc1)c1cccnc1	dFosB activator 26.8
O=C(Nc1cccc([N+](=O)[O-])c1)c1ccc(CSc2ccccc2)cc1	GRIN3A LBD mod 31
CC(=O)C1=C(C)OC(N)=C(C#N)C1c1ccncc1 (stereo not given)	GRIN3A LBD mod 11
O=C(O)c1cc(S(=O)(=O)N2CCCCC2)ccc1N1CCOCC1	none (no result: NALP1 inh)
O=C(Cn1cnc2sc3c(c2c1=O)CCCC3)NCC(=O)Nc1c(F)cc(F)cc1Br	dFosB activator 69
CCOC(=O)C(NC(C)=O)C(=O)Nc1ccc(C)cc1C (stereo not given)	none
O=C(CN1C(=O)C(=O)N(Cc2ccccc2)C1=O)Nc1cc(Cl)cc(Cl)c1	GRIN3A LBD mod 26
COc1ccccc1NS(=O)(=O)c1cc(NC(=O)Nc2ccc(Cl)cc2Cl)ccc1N1CCCCC1	GRIN3A LBD mod 12
CCNS(=O)(=O)c1ccc(NC(=O)Nc2ccccc2OC)cc1	GRIN3A LBD mod 14
O=C(Nc1cccc(-c2csc(Nc3ccccc3)n2)c1)c1cc([N+](=O)[O-])cc(C(F)(F)F)c1	none
COc1ccc(OC)c(S(=O)(=O)N/N=C(/C)c2c[nH]c3ccccc23)c1	GRIN3A LBD mod 25
O=C1[C@H]2[C@@H](C3CC3)N3C(=O)CN(Cc4ccccn4)C(=O)[C@@]3(Cc3ccccc3)[C@H]2C(=O)N1c1ccccc1	none
Cc1ccc(S(=O)(=O)/N=C(/Nc2ccc(O)c(C(=O)O)c2)c2ccccc2)cc1	none (no result: NALP1 inh)
O=C(NCCc1c[nH]c2ccccc12)Nc1ccccc1	GRIN3A LBD mod 16
CCCCn1c(N)c(N(CC(C)C)C(=O)c2cc(=O)[nH]c3ccccc23)c(=O)[nH]c1=O	none (no result: NALP1 inh)
CCOC(=O)Cc1csc(NC(=O)c2ccc(Br)s2)n1	NALP1 inh 39 (no result: dFosB activator, GRIN3A LBD mod)
CCN1CCN(CCNC(=O)c2ccc(/C=C3/Sc4ccccc4N(Cc4ccccc4C)C3=O)cc2)CC1	none (no result: CR mimetic SO, UBC13 polyUb)
CC(C)(C)OC(=O)N1CC(O)CC1C(=O)OCC(=O)c1ccc(-c2ccccc2)cc1 (stereo not given)	none
Cc1nc(Nc2ccccc2)sc1C(=O)Nc1ccccc1	GRIN3A LBD mod 38
CC(=O)c1ccc(NC(=O)C(C)OC(=O)c2ccc(NS(=O)(=O)c3ccc(F)c(F)c3)cc2)cc1 (stereo not given)	GRIN3A LBD mod 11
CCOC(=O)C1CCCN(CCCc2ccccc2)C1 (stereo not given)	none
O=C(COC(=O)/C=C/c1ccco1)Nc1cccc([N+](=O)[O-])c1	none (no result: UBC13 polyUb)
COc1ccc(N2CCN(C(=O)c3ccc(NC(=O)C4=CSCCO4)cc3)CC2)cc1	none
Nc1ccc(N(c2ccccc2)c2ccc(N)cc2)cc1	dFosB activator 23
CCCCCCCCCCCCCCCCn1cc[n+](CC(C)=O)c1	NALP1 inh 78 (no result: CR mimetic SO, UBC13 polyUb)
CC(C)CN(C(=O)COC(=O)c1cncc(Br)c1)c1c(N)n(Cc2ccccc2)c(=O)[nH]c1=O	none
CCCCCC(=O)Nc1ncc2c(n1)CC(c1cccs1)CC2=O (stereo not given)	NALP1 inh 38 (no result: dFosB activator)
O=C(CC1SC(=Nc2cccc3ccccc23)N(Cc2ccccn2)C1=O)Nc1ccccc1Br (stereo not given)	none
